PBM binding z-score data for six sequences are collected here from the supplement of paper PMC6555819.

Test in all cases: PBM binding z-score (relative to random genomic background probes); higher = stronger binding; sequences stand for … in GC…GCGATTGACAGCGTAGAATGAAGG
In experiment [1] the test system is FXR:RXRa (NR concentration 270 nM, RXRa partner concentration 90 nM). Summed up:
(§1)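 The probes on custom Agilent 4×180K protein-binding microarrays were double-stranded, with 34-nt variable regions bearing direct-repeat seeds, single-nucleotide variants, half-site ablations and random human genomic background sequences. Incubation lasted 1 h with ligand-free nuclear receptor dimers in PBS pH 7.4, 2% milk, 0.02% Triton X-100, 1 mM DTT, 0.2 mg/mL BSA and 0.4 mg/ml salmon testes DNA. Antibodies against each partner (one per run) detected bound dimers, and fluorescence scans were regression-normalized. Binding z-scores take the random background probes as reference.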

Experiment [2] relates to LXRa:RXRa (NR concentration 270 nM, RXRa partner concentration 90 nM). Summed up: as §1
Experiment [3] relates to LXRa homodimer (NR concentration 270 nM). The essentials:
as §1

Experiment [4] concerns LXRb:RXRa (NR concentration 270 nM, RXRa partner concentration 90 nM). Summed up: as §1
For experiment [5], the system named is LXRb homodimer (NR concentration 270 nM). Summed up:
as §1

The subject of experiment [6] is PPARa:RXRa (NR concentration 270 nM, RXRa partner concentration 90 nM). Summed up:
as §1

Experiment [7] relates to PPARg:RXRa (NR concentration 180 nM, RXRa partner concentration 90 nM). The essentials: as §1
Experiment [8] deals with PPARg:RXRa 270nM:90nM, anti-RXR (NR concentration 270 nM, RXRa partner concentration 90 nM). Summed up:
as §1

The test system of experiment [9] is PPARg:RXRa 30nM:10nM, anti-RXR (NR concentration 30 nM, RXRa partner concentration 10 nM). The essentials: as §1
Experiment [10] deals with PPARg:RXRa 90nM:30nM, anti-RXR (NR concentration 90 nM, RXRa partner concentration 30 nM). Summed up:
as §1

Experiment [11] concerns PPARg:RXRa DBDmut IVT, anti-RXR (DBD mutation: RXRa K156A/R161A, NR concentration 270 nM, RXRa partner concentration 90 nM). Summed up: as §1
In experiment [12] the test system is PPARg:RXRa IVT, anti-PPARg (NR concentration 270 nM, RXRa partner concentration 90 nM). Summed up:
as §1

In experiment [13] the test system is PPARg DBDmut:RXRa IVT, anti-PPARg (DBD mutation: PPARg1 K132A/R137A, NR concentration 270 nM, RXRa partner concentration 90 nM). Summed up:
as §1

The test system of experiment [14] is PPARg DBDmut IVT, anti-PPARg (DBD mutation: PPARg1 K132A/R137A, NR concentration 270 nM). Summed up:
as §1

The subject of experiment [15] is PPARg homodimer (NR concentration 180 nM). Summed up:
as §1

Experiment [16] concerns PXR:RXRa (NR concentration 270 nM, RXRa partner concentration 90 nM). The essentials: as §1
Experiment [17] has as its system PXR homodimer (NR concentration 270 nM). The essentials: as §1
The subject of experiment [18] is RARa homodimer (NR concentration 270 nM). The essentials:
as §1

In experiment [19] the test system is RARb:RXRa (NR concentration 270 nM, RXRa partner concentration 90 nM). Summed up: as §1
Experiment [20] relates to RARa:RXR (NR concentration 270 nM, RXRa partner concentration 90 nM). Summed up:
as §1

On to CGTCCAAGGTCAAGCTCAGTGAAAGAGACTCGAA, for which the PBM binding z-score in [1] is 7.44; in experiment [2], 5.54; in experiment [3], 0.428; in experiment [4], 3.91; in [5], 0.539; in [6], 5.75. For the same sequence, the PBM binding z-score in [7] amounted to 5.25; in [8], 5.77; in [9], 1.89; in experiment [10], 4.21; in experiment [11], 3.71; in experiment [12], 3.76. Also, the PBM binding z-score in experiment [13] was determined as 0.736; in experiment [14], 0.448; in [15], 3.54; in [16] it was 3.92; in experiment [17], 0.3; in [18], 0.572. The sequence further had a PBM binding z-score in [19] of 5.27.

Take ACTAGTTGTTCAGCTGAGGTCACACACAATTCGG: the PBM binding z-score came to 3.49 in experiment [1]; 3.18 in experiment [2]; 2.25 in [3]; 3.55 in experiment [4]; 0.715 in [5]; 3.83 in [6]. The PBM binding z-score in experiment [7] was 1.53; in experiment [8], 1.94; in experiment [9], 0.705; in experiment [10], 1.03; in experiment [11], 0.514; in [12] it was 2.19. Moreover, the PBM binding z-score is 0.853 in experiment [13]; 0.948 in experiment [14]; 2.16 in [15]; 4.83 in [16]; 1.87 in experiment [17]; 1.09 in [18]. In [19], this sequence displayed a PBM binding z-score of 3.28.

Turning to ATCGAAAGGTCGAAGGTCAGTATACCCACCCGAA, the PBM binding z-score in [1] stood at 5.6; in experiment [2], 4.68; in experiment [3], 1.05; in [4], 4.53; in experiment [5], 0.966; in experiment [6], 5.61. The PBM binding z-score was 6.96 in [7]; 6.43 in experiment [8]; 3.83 in experiment [9]; 5.97 in experiment [10]; 0.724 in experiment [11]; 3.24 in [12]. The PBM binding z-score in experiment [13] is 0.938; in [14], 0.568; in experiment [15], 2.47; in experiment [16], 5.13; in experiment [17], 0.812; in experiment [18], 1.68. This sequence also showed a PBM binding z-score in [19] of 4.54.

As for CGTCCAAGGTCAGATAGGTCAGTGAATGCCGAGT, the PBM binding z-score in experiment [1] was found to be 5.44; in [2], 3.81; in experiment [3] it was 1.77; in experiment [4], 3.45; in [5], 0.397; in experiment [6] it was 4.33. Further, the PBM binding z-score is 2.66 in experiment [7]; 3.09 in [8]; 0.662 in [9]; 1.9 in experiment [10]; 1.9 in experiment [11]; 2.41 in experiment [12]. In addition, the PBM binding z-score in [13] is -0.168; in experiment [14] it was 0.165; in experiment [15], 2.95; in [16], 4.33; in experiment [17], 4.32; in experiment [18] it was 1.22. Also, in [19], the PBM binding z-score was 5.1.

TAGCCTAGGTCACGGGCCAGTATACCACGCGAAC: the PBM binding z-score in experiment [1] is 5.68; in experiment [2], 4.12; in experiment [3] it was 0.223; in experiment [4], 3.33; in experiment [5] it was -0.137; in [6], 5.41. Moreover, the PBM binding z-score in [7] worked out at 5.67; in [8], 4.7; in [9], 1.91; in [10] it was 3.23; in experiment [11], 2.44; in experiment [12], 5.21. Besides, the PBM binding z-score is 0.69 in [13]; 0.437 in experiment [14]; 1.4 in experiment [15]; 2.28 in [16]; -0.694 in experiment [17]; 0.351 in [18]. For the same sequence, in experiment [19], the PBM binding z-score is 4.59.

As to ACTCGGAGGACAAACGTCAGAGCTACGCCAGTGA, the PBM binding z-score was -0.117 in experiment [1]; -0.418 in [2]; -0.482 in experiment [3]; -0.769 in [4]; -0.602 in experiment [5]; -0.386 in experiment [6]. The PBM binding z-score was 0.904 in [7]; 0.765 in experiment [8]; -0.389 in [9]; 0.589 in experiment [10]; -0.0796 in [11]; -0.507 in experiment [12]. Besides, the PBM binding z-score in [13] is -0.617; in [14], -0.00127; in [15] it was -0.209; in [16], -0.77; in experiment [17], -0.0928; in [20], -0.299. The PBM binding z-score in experiment [18] is -0.122; in experiment [19], 0.951.
